Source: PubChem BioAssay
Rows were chosen to be rich in hits. Some 7.5% of all compounds tested hit in one or more screens of this group.
HCMV antiviral = qHTS Assay for inhibitors of the human cytomegalovirus (HCMV); HFF cells, HCMV-luciferase reporter, 72 h; active compounds read low; activity change, negative = inhibition, % at 57.5 µM; 410,000 compounds, 4.5% hits; in the data active = activity change below about -60%; inconclusive = no clear call, values can overlap the other calls; inactive = above about -39%
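Human foreskin fibroblasts infected with luciferase-reporter HCMV at MOI 1 PFU/cell, compounds at two doses. Luciferase measured 72 h post infection; normalized to buffer-only basal and Salinomycin (10uM) controls.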
FBPA Giardia inh = qHTS Assay for Inhibitors of Fructose-1,6-bisphosphate Aldolase from Giardia Lamblia | purified Giardia FBPA | AID 2451, 2010 | 290,000 compounds, 0.71% hits | Potency, µM (titrated, usually from 59.6 µM), for inactives: at the top dose activity, negative = inhibition, hits mostly inhibitors | A8B2U2; also: potency is read from the fitted curve at half-maximal effect; nearly all actives have a fitted effect of over 55% in size
Target sequence (A8B2U2 whole entry, looked up): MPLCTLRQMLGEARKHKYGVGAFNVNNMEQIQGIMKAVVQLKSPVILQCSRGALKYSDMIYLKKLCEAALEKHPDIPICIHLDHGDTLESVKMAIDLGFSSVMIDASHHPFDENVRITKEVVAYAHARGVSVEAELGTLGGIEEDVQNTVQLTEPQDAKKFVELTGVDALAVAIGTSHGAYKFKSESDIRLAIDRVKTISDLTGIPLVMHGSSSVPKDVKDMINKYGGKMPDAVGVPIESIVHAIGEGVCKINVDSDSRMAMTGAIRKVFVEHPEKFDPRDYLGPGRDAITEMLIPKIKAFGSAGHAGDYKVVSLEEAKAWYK
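Giardia FBPA (40 nM reagent) was preincubated 10 min at RT with compound (up to 57.5 uM final), then substrate plus GAPDH/TPI/NAD/arsenate coupling system with diaphorase/resazurin was added; resorufin fluorescence (525/598 nm) was read after 20 min.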
FMDV antiviral = High Throughput Screening for Foot and Mouth Disease Virus Antivirals; FMDV antiviral cell-based qHTS; Potency, µM (doses to about 57.9 µM), for inactives: top-dose activity change, negative = inhibition, actives largely listed as inhibitors; 410,000 compounds, 1.2% hits; calls by dose curve; tested in HEK293T cells; also: read-out not given here; potency is read from the fitted curve at half-maximal effect; nearly all actives have a fitted effect of over 45% in size
VACV mCherry inh = qHTS for Stage-Specific Inhibitors of Vaccinia Orthopoxvirus: mCherry Reporter Primary qHTS | Vaccinia virus mCherry reporter infection, fluorescence | Potency, µM (series often up to 36.5 µM), inactives show top-dose activity change, negative = inhibition, usual class: inhibitors | 310,000 compounds, 0.63% hits | AID 720579, 2013; calls by dose curve; tested in A549 cells; also: potency is read from the fitted curve at half-maximal effect; nearly all actives have a fitted effect of over 35% in size
Vaccinia Venus = qHTS for Stage-Specific Inhibitors of Vaccinia Orthopoxvirus: Venus Reporter Primary qHTS | Vaccinia virus Venus reporter expression, fluorescence | Potency, µM (top dose mostly 36.5 µM), for the others: at the top dose activity change, negative = inhibition, most hits filed as inhibitors | 330,000 compounds, 0.46% hits | AID 720580, 2013; calls by dose curve; tested in A549 cells; also: potency is read from the fitted curve at half-maximal effect; nearly all actives have a fitted effect of over 30% in size
HCV inh = qHTS Assay for Inhibitors of Hepatitis C Virus (HCV) | Huh7.5.1 HCVcc-Cre infection, luciferase reporter, 44 h | Potency, µM (top dose mostly 41.8 µM), inactives show at the highest dose activity change, negative = inhibition, hits mostly inhibitors | 340,000 compounds, 3.4% hits | AID 651820, 2012; also: potency is read from the fitted curve at half-maximal effect
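Infectious HCV cell culture screen: compound-treated cells (1,000/well, pre-plated 4 h) are infected with HCVcc-Cre at roughly 0.5 moi and grown 44 h. Infection is quantified by luciferase signal after 15 min substrate incubation at room temperature.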
Active calls of the source: *; [ ] = remark or other dose. Unless noted, calls follow the shape of the dose curve; as a rule, active = well fitted curve in the direction sought with a large enough effect; inconclusive = small, poorly fitted or top-dose-only effect, or another doubt; inactive = no such curve, though single readings can be large; an effect the other way counts as inactive or inconclusive. % is scaled to controls: 0 for no effect and ±100 for the full control effect.

Screening Cc1ccc(S(=O)(=O)/N=C(/Nc2c(C)cccc2C)c2ccccc2)cc1 returned HCMV antiviral -18, FMDV antiviral 10% and HCV inh 2%.
`O=[N+]([O-])c1ccc(Cl)cc1C=NNc1ccccn1` gave HCMV antiviral 43, FMDV antiviral 15%, VACV mCherry inh inactive, Vaccinia Venus -2% and HCV inh inconclusive.
Screening COc1ccc(S(=O)(=O)N2CCOCC2)cc1C(=O)Nc1ccc(N2CCCCCC2)cc1 returned HCMV antiviral inconclusive, FMDV antiviral -13% and HCV inh 14µM*.
CC(C)COc1ccc(CSCCNC(=S)Nc2ccccc2)cc1 was read as HCMV antiviral 21, FBPA Giardia inh -2%, FMDV antiviral -12%, Vaccinia Venus 10µM* and HCV inh inconclusive.
`Cc1cc(C(=O)N/N=C/c2ccc[nH]2)no1` gave HCMV antiviral -20, FBPA Giardia inh -12%, FMDV antiviral 12%, VACV mCherry inh -7%, Vaccinia Venus -4% and HCV inh inconclusive.
Screening CCc1ccc(S(=O)(=O)/N=C2\C=C(Nc3ccc(O)cc3)C(=O)c3ccccc32)cc1 returned FBPA Giardia inh 1.4µM*, FMDV antiviral 35µM*, VACV mCherry inh inconclusive, Vaccinia Venus 4µM* and HCV inh inconclusive.
COC(=O)c1ccc(-c2csc(NC(=O)c3ccc(S(=O)(=O)N4CCc5ccccc5C4)cc3)n2)cc1 was read as HCMV antiviral 0, FBPA Giardia inh 12%, FMDV antiviral -13%, VACV mCherry inh inactive, Vaccinia Venus -6% and HCV inh inconclusive.
For CC(C)NC(=O)Nc1ccc2c(c1)C(=O)N([C@H](C)CO)C[C@H](C)[C@@H](CN(C)C(=O)NC(C)C)O2 the results were HCMV antiviral 4, FMDV antiviral 0%, VACV mCherry inh -8%, Vaccinia Venus 1% and HCV inh 23%[8.37 µM].
`COc1ccccc1NC(=O)c1ccc(NC(=O)COC(=O)c2cccnc2Cl)cc1` gave HCMV antiviral 18, FMDV antiviral -18%, VACV mCherry inh -1%, Vaccinia Venus -7% and HCV inh 1%.
`Cc1c(CCOC(=O)c2ccc(N3CCOCC3)c([N+](=O)[O-])c2)sc[n+]1CC#N` gave HCMV antiviral -36, FBPA Giardia inh -11%, FMDV antiviral inconclusive, VACV mCherry inh inconclusive, Vaccinia Venus -26% and HCV inh 16µM*.
Cc1cccc(-n2ncc3c(N4CCN(c5ccccc5)CC4)ncnc32)c1 was read as HCMV antiviral active, FMDV antiviral inconclusive, VACV mCherry inh -10% and Vaccinia Venus -7%.
Screening O=C(O)CCCCCCCCCCCNC(=O)NC12CC3CC(CC(C3)C1)C2 returned HCMV antiviral -27, FMDV antiviral 0%, VACV mCherry inh -7%, Vaccinia Venus -13% and HCV inh 10%.
CCOc1ccc2nc(N/C(N)=N/C(=S)Nc3ccc(OC)cc3)nc(C)c2c1 was read as HCMV antiviral -8, FBPA Giardia inh 7%, FMDV antiviral -8% and HCV inh inconclusive.
For O=C(Nc1ccc(F)cc1F)c1cc(CN2CCOCC2)on1 the results were HCMV antiviral 36, FMDV antiviral 11%, VACV mCherry inh 10% and Vaccinia Venus -7%.
Screening C[C@@H](C(=O)NCCc1ccccc1)N1C(=O)N2CCc3c([nH]c4ccccc34)[C@@]2(C)C1=O returned HCMV antiviral -5, FBPA Giardia inh -7%, FMDV antiviral -33%, VACV mCherry inh -11%, Vaccinia Venus -8% and HCV inh 11µM*.
`N#Cc1c(N)nc2c(c1-c1ccncc1)CCCCC2` gave HCMV antiviral 1, FBPA Giardia inh 11%, FMDV antiviral 0% and HCV inh -23%.
For O=C(CN1CCN(Cc2ccc3c(c2)OCO3)CC1)Nc1ccc2c(c1)OCO2 the results were HCMV antiviral 6, FBPA Giardia inh 3%, FMDV antiviral -20%, VACV mCherry inh -24%, Vaccinia Venus -8% and HCV inh -4%.
`S=C(N/N=C/c1ccc2ncccc2c1)Nc1ccccc1` gave HCMV antiviral -15, FBPA Giardia inh -19%, FMDV antiviral 6%, VACV mCherry inh 7.9µM*, Vaccinia Venus 11µM* and HCV inh 17%.
Screening COc1ccc(-c2cn(Cc3cccc(OC)c3)nn2)cc1 returned HCMV antiviral 35, FBPA Giardia inh 3%, FMDV antiviral 63%, VACV mCherry inh -8%, Vaccinia Venus -20% and HCV inh inconclusive.
`COc1cccc(-c2nc3cc4c(cc3cc2CN(C(=O)c2cccs2)C2CC2)CCC4)c1OC` gave FMDV antiviral 32µM*, VACV mCherry inh inconclusive and Vaccinia Venus inconclusive.
Screening Cc1ccc(-n2nc(C)c(C(=O)Nc3cccc(C(=O)NC4CC4)c3)n2)c(C)c1 returned HCMV antiviral inconclusive, FMDV antiviral 28µM* and HCV inh 11µM*.
For CCC(=O)c1cn(CC(=O)Nc2c(C)cccc2C)c2ccccc12 the results were HCMV antiviral 11, FBPA Giardia inh 9%, FMDV antiviral -19% and HCV inh -8%.
CN(Cc1ccccc1)C(=O)c1ccc(NC(=O)Cc2ccc(NC(=O)C3CCCN(C(=O)CCc4ccccc4)C3)cc2)cc1 (stereo not given) was read as HCMV antiviral -67*, FMDV antiviral inconclusive, VACV mCherry inh 10µM*, Vaccinia Venus inconclusive and HCV inh 2.2µM*.
Screening Clc1ccc(-c2c[n+](Cc3ccc(Cl)cc3Cl)c3n2CCCCC3)cc1 returned HCMV antiviral -102*, FBPA Giardia inh 5%, FMDV antiviral -13% and HCV inh -22%.
For COc1ccc2c(c1)CCc1c(C(=O)Nc3c(C)nn(Cc4ccccc4C)c3C)noc1-2 the results were HCMV antiviral -66*, FMDV antiviral inconclusive, VACV mCherry inh inconclusive and Vaccinia Venus inconclusive.
`Cc1cnc(C(=O)OCC(=O)Nc2ccccc2-c2ccccc2)cn1` gave HCMV antiviral 31, FMDV antiviral -18% and HCV inh 11%.
`Cc1oc(-c2cccc(Cl)c2)nc1CN1CCCC(C(=O)NC(C)c2ccc3c(c2)OCCO3)C1` (stereo not given) gave HCMV antiviral -28, FBPA Giardia inh 9%, FMDV antiviral 20µM*, VACV mCherry inh inconclusive, Vaccinia Venus -27% and HCV inh inconclusive.
COc1ccc(-n2nc3c(N4CCCC(C(=O)NCc5ccc(C)cc5)C4)nnc(C)c3c2C)cc1 (stereo not given) was read as HCMV antiviral -72*, FMDV antiviral -3%, VACV mCherry inh -24% and Vaccinia Venus -28%.
